In PubChem BioAssay (NCATS) one finds Potency data, which are given here for 40 compounds.

Each structure is given as a SMILES string. Inconclusive results are not listed. Where a call stands in place of a potency, no number is given. Calls of active or inactive are those of the source. The call rests on the fitted dose curve; in most records, active means well fitted inhibition curve with a large enough effect; inconclusive means small, poorly fitted or top-dose-only effect; inactive means no such curve, though single readings can be large or run the other way.
Potency means the concentration at half of the fitted maximal effect.

Chain of Cytochrome P450 3A7 (Homo sapiens) (P24462 whole entry, looked up): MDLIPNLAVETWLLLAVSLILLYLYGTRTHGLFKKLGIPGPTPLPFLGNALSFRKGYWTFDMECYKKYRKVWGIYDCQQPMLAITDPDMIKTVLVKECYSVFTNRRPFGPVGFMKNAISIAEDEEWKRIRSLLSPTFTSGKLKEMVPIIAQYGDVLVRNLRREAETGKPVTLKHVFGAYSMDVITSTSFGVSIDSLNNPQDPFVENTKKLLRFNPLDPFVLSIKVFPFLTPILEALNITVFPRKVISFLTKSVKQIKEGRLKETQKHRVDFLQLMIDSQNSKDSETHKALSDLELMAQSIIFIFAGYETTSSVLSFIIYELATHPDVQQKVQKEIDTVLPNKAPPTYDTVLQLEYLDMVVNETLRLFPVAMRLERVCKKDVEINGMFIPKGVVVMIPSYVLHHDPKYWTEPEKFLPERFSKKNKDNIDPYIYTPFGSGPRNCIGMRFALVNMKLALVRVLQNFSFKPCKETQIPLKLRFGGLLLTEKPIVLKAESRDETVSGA

The experiment concerns the target Cytochrome P450 3A7 (Homo sapiens) (UniProt P24462). Nature of the experiment: Cytochrome P450 family 3 subfamily A member 7 (CYP3A7) small molecule antagonists: luciferase biochemical qHTS assay (AID 1963596). Further: nearly all actives have a fitted effect of over 40% in size. The settings on record: P450-Glo CYP3A7 enzyme luminescence, 1 h; series mostly up to 57.4 µM. From the text: National Center for Advancing Translational Sciences [NCATS] Assay Overview: Cytochrome P450 (CYP) enzymes are membrane-bound hemeproteins that play a key role in metabolism of drugs and xenobiotics. The CYP3A subfamily is the most abundant, representing 30% of the total adult hepatic CYP content, whereas CYP3A7 is found predominantly in human fetal liver and accounts up to 50% of the total fetal hepatic CYP content. Testing the effect of chemicals on CYP isozymes is useful to minimize the adverse drug reactions and toxicities in the drug development process. Chemicals were tested for their effect on CYP enzyme activities by using P450-Glo (TM) screening systems (Promega Corporation, Madison, WI). These systems provide a luminescent method containing proluciferin substrates and are converted to luciferin products by CYP isozymes. The luciferin products formed are detected with a luciferin detection reagent, and the amount of light produced is proportional to CYP activity. P450-Glo (TM) CYP3A7 screening system (Catalog. No. V8812) was used to detect the compounds that interfere with CYP3A7 activity. The positive control compound used for CYP3A7 assay is ketoconazole (Sigma-Aldrich, St. Louis, MO).
Assay Protocol Summary: Two ul of enzyme-substrate mix was dispensed into medium binding white/solid 1536-well plates (Greiner Bio-One North America Inc., Monroe, NC) using a Flying Reagent Dispenser (FRD, Aurora Discovery, San Diego, CA). Compounds dissolved in DMSO, and positive control (ketoconazole) were transferred to the assay plates at 23 nl using a Pintool station (Wako, San Diego, CA). The assay plates were incubated at room temperature for 10 min. Then 2 ul of NADPH regeneration solution was added to each well of the assay plates using an FRD and incubated at room temperature for 1 h. The reaction was stopped by adding 4 ul of detection reagent using an FRD and after 20 min incubation at room temperature the luminescence signal was measured using a ViewLux plate reader (Perkin Elmer, Shelton, CT). Data were expressed as relative luminescence units.
(Quantitative high-throughput screening tests each substance at several concentrations.)
`CC(=O)[O][Hg][c]1ccccc1`: the Potency is 0.977 µM (active).
The result for `CC[N+]1(CCOC(=O)C(O)(c2ccccc2)c2ccccc2)CCCCC1` reads “inactive”; that for `CCCC1CCCCN1` (stereo not given), “inactive”; that for `C=CCC1(CC(C)C)C(=O)NC(=O)NC1=O`, “inactive”.
`CCN[C@H](C)Cc1cccc(C(F)(F)F)c1`: the Potency result was “inactive”.
The result for `Sc1ccccc1Cl` reads “inactive”; that for `C[C@@H](C1CC[C@@]2(O)C3=CC(=O)[C@@H]4C[C@@H](O)[C@@H](O)C[C@]4(C)[C@H]3CC[C@]12C)[C@H](O)CCC(C)(C)O` (stereo not given in full), “inactive”; that for `O=[N+]([O-])c1ccc([As](=O)(O)O)cc1`, “inactive”.
The result for `CCC1(c2ccccc2)CCC(=O)NC1=O` (stereo not given) reads “inactive”.
Consider `COc1ccsc1CNCC[C@@]1(c2ccccn2)CCOC2(CCCC2)C1`, for which the Potency result was “inactive”.
In the case of `Cc1sc2c(c1C)C(c1ccc(Cl)cc1)=NC(CC(=O)Nc1ccc(O)cc1)c1nnc(C)n1-2` (stereo not given) it was “inactive”; in that of `CC(C)NCC(O)c1ccccc1Cl` (stereo not given), “inactive”.
The result for `O=[N+]([O-])/N=C1\NCCN1Cc1ccc(Cl)nc1` reads “inactive”; that for `C=CCN1CCC23c4c5ccc(O)c4O[C@H]2C(=O)CC[C@@]3(O)C1C5` (stereo not given in full), “inactive”; that for `CCC1(CC)C(=O)NC(=O)NC1=O`, “inactive”.
`CCN[C@@H](C)Cc1ccccc1`: the Potency entry was “inactive”.
Turning to `c1ccc([C@@H]2C[C@H]2NC2CCNCC2)cc1`, the Potency entry was “inactive”.
In the case of `CC[N+](CC)(CC)CC` it was “inactive”.
In the case of `CCN[C@@H](C)Cc1cccc(C(F)(F)F)c1` it was “inactive”; in that of `O=S(=O)(c1ccc(Cl)cc1)c1ccc(Cl)cc1`, 2.02 µM (active); in that of `CCCCNC(C)(C)[P+](=O)O`, “inactive”.
In the case of `CC(Cc1ccc(O)cc1)NCC(O)c1cc(O)cc(O)c1` (stereo not given) it was “inactive”.
With `C[C@H]1O[C@@H](O[C@H]2[C@@H](O)C[C@H](O[C@H]3[C@@H](O)C[C@H](O[C@H]4CC[C@@]5(C)[C@H](CC[C@@H]6[C@@H]5CC[C@]5(C)[C@@H](C7=CC(=O)OC7)CC[C@]65O)C4)O[C@@H]3C)O[C@@H]2C)C[C@H](O)[C@@H]1O`, the Potency result was “inactive”.
The result for `CCCCCCn1c(=O)c(C(=O)Nc2ccc(C(=O)OCCC)cc2)c(O)c2ccccc21` reads “inactive”.
`NC(=O)OCCCc1ccccc1`: the Potency result was “inactive”.
The result for `CN1C(=O)CCS(=O)(=O)C1c1ccc(Cl)cc1` (stereo not given) reads “inactive”; that for `O=C(O)CCCOc1ccc(Cl)cc1Cl`, “inactive”; that for `CC(C)(C)NCC(O)c1ccccc1Cl` (stereo not given), “inactive”.
Take `Cc1cc(C(=O)CN2CCCC2)c(C)n1-c1ccc(F)cc1`: the Potency entry was “inactive”.
Regarding `O=C(N[C@@H]1N=C(c2ccccc2F)c2cccc3c2N(CC3)C1=O)c1cc2ccccc2[nH]1`, the Potency result was “inactive”.
In the case of `NCCS[As](SCCN)c1ccc(Nc2nc(N)nc(N)n2)cc1` it was “inactive”; in that of `N#Cc1cn([C@@H]2O[C@H](CO)[C@H](O)[C@@H]2O)c2ncnc(N)c12`, “inactive”.
In the case of `CCNC(C)Cc1cccc(C(F)(F)F)c1` (stereo not given) it was “inactive”.
Regarding `C1CCC(NC2CCCCC2)CC1`, the Potency entry is “inactive”.
The result for `CCNc1nc(Cl)nc(NCC)n1` reads “inactive”.
In the case of `CCCN1CCC[C@@H]2Cc3[nH]ncc3C[C@H]21` it was “inactive”.
Regarding `CCN(Cc1ccc(Cl)nc1)/C(=C/[N+](=O)[O-])NC`, the Potency result is “inactive”.
For the compound `O=C(N1CCCCC1Cc1ccccc1)n1cc(-c2ccc(-c3ccccc3)cc2)nn1` (stereo not given), the Potency result is “inactive”.
In the case of `C#CC(O)(C=CCl)CC` (stereo not given), the Potency result was “inactive”.
The result for `CCNCC(O)c1cccc(O)c1` (stereo not given) reads “inactive”.
